Measured values reported in the supplement of paper PMC10681739.

biological target: T1, ETS1 (UniProt P14921); assay: TF binding intensity (PBM fluorescence), negative control probe (arbitrary fluorescence units); higher = stronger binding
T1 sequence: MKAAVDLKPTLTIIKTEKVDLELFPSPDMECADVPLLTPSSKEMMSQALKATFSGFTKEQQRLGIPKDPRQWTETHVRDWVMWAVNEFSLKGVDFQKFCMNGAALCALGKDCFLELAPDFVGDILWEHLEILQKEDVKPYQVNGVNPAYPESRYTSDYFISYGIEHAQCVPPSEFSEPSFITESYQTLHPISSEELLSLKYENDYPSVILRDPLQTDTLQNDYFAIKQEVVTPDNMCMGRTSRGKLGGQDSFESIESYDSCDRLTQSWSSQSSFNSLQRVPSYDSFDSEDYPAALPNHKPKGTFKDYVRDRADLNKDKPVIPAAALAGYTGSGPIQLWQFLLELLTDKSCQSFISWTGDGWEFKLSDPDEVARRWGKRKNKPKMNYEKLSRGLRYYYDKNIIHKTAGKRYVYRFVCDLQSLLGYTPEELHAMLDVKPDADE
Experimental: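 gcPBM negative-control 36-bp genomic probes lacking TF binding sites. Each was incubated with recombinant human ETS1 or RUNX1 alone and detected by antibody fluorescence. Values are medians over replicate spots (4 spots for the ETS1-RUNX1 arrays, 3 for the ETS1-ETS1 array). The probes sit in constant array flanks that are not printed.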

| Sequence | TF binding intensity |
| --- | --- |
| CAGGCAGCATCTGGGGGTGTGTGGGTTTGGCAAGCT (protein concentration 10 nM) | 134 |
| AAATAAATTCTTGTCTGGGGCCGACATCTGTGTGGA (protein concentration 10 nM) | 119 |
| TAGTTAAGACCTCTTAAGTCATAATAATATTGCCTA (protein concentration 10 nM) | 102 |
| CGTTCGTTCGACAGCTCTTGTGGTAAACAGCGTCAA (protein concentration 10 nM) | 132 |
| ATATATAGTAACCACATGATTAATAATAATAATGCA (protein concentration 10 nM) | 119 |
| TTTTTCTTTTAATTTTTCTTTTTTATTCTATTTTTT (protein concentration 10 nM) | 117 |
| ATTCTTCTAATAATCCAGTTTGAGTGGATCCTCTGT (protein concentration 10 nM) | 112 |
| CATATAACTGGTAGAACATCAGGTGTGGGTGGATCA (protein concentration 10 nM) | 111 |
| ACCTGGGTCTCTGACAGACACCCCAAACTTCAGTTC (protein concentration 10 nM) | 102 |
| TTATGAACTGTATCATGTGGTTTGAGTTTAATTTGG (protein concentration 1 nM) | 487 |
| GGGGCCTCGAAGGTCCTCCTGGACTGCAAGAGAGGA (protein concentration 10 nM) | 131 |
| GGGCCGCGCCGAGGGGACCACGGGACGCCCTCCTTC (protein concentration 10 nM) | 102 |
| TTTAAAAAATCTACTCTGTCCCTTAAAAGGCCGTTT (protein concentration 10 nM) | 107 |
| CAGGCATCTGTCATGCCCAGTAATTAATTGCTCCAA (protein concentration 10 nM) | 117 |
| ACCTCATCGAAAGTCTCTCTGGAGGCTGAGTTTGTC (protein concentration 10 nM) | 123 |
| ATATTCTCTTACATAACCACAGTACATTTATCAGCC (protein concentration 1 nM) | 573 |
| AGACTGCATACTTATAAAGTGGAGTATGCAGATAAT (protein concentration 10 nM) | 119 |
| CCTTTGTTAGTGATTTGTGGTAGCTAATGTCGTAAT (protein concentration 1 nM) | 548 |
| GCAACACTCACTCAAACCACAGTAATCAAAAGGCAC (protein concentration 1 nM) | 496 |
| GTGTCTGCCTCATTGGCGAAGGCCAGCCTCTGAGCC (protein concentration 10 nM) | 140 |

| Sequence | TF binding intensity |
| --- | --- |
| ACTGGCTAAGGTCTCTCCTGACCTGATTCCATTCTT (protein concentration 10 nM) | 97.3 |
| GGGTCTTGCCATTGAGAGGCAGGTGATGTGCTGTTT (protein concentration 10 nM) | 132 |
| GGGTGGTGGGGCTTTCTTAGCAGCAAAATGTTCGCG (protein concentration 10 nM) | 223 |
| AGTTTTTTGTTTTGAGCCGCAGTCTCGCTCTGTCGC (protein concentration 1 nM) | 351 |
| CTAAATGGCATCTGATGTGGTATCTCTCCTCAGTTC (protein concentration 1 nM) | 455 |
| AAGTATTGTAGTTGTTGTGGTAAAAACAGATAGATA (protein concentration 1 nM) | 529 |
| GTGAATTCAAAACAACCCACAGTTTTAATTCTCTGT (protein concentration 1 nM) | 452 |
| AGGTGCACGATGGGTGGGGAGCTGCTCAGGGCACTG (protein concentration 10 nM) | 112 |
| GGGGGTATAGGGGAGCAGTCCCATGTAGTAGTAGAA (protein concentration 10 nM) | 172 |
| CTCTACCTACAAAAAGACTGCAATTGTGTTACCTTT (protein concentration 10 nM) | 132 |
| CAACCTAACTATAATGCAAATAGGGATTCTTTTTCT (protein concentration 10 nM) | 88.5 |
| GTTCATCATCTCTCGTCAAGATGATTAACGACATGG (protein concentration 10 nM) | 141 |
| TCTCTCTGCTCTGTGAACTCTAGCTGTCTTGGCTTC (protein concentration 10 nM) | 142 |
| CCGCACGCGGGCGCGGGCCAGCTGCAGATGGAGAAC (protein concentration 10 nM) | 136 |
| CTTGGTGTGTCTGAAGAAAGATCAGAAGGCTGGCAT (protein concentration 10 nM) | 123 |
| GGCCCTGGGCCTGACCCATGAAATCATTTTTCCCTT (protein concentration 10 nM) | 94.3 |
| GCTGGGGTTTGCTGCCTGGAGGCAGCCTGTCCAGGA (protein concentration 10 nM) | 109 |
| CCATCGATGAAAAGGCTGCTATCTCTCGCTGATGGG (protein concentration 10 nM) | 139 |
| AGCAGATCATTTGAGCCTGGGAGGCGCACATGGCAG (protein concentration 10 nM) | 116 |
| AAGTCCCTCCTCTAAACCACTTTGATGAGGACCAAA (protein concentration 1 nM) | 387 |
